# Pf growth 96h = P. falciparum growth inhibition at 96 hours. actives 6.9% (n = 320,000). Potency, µM (doses to about 28.7 µM), for the others: top-dose activity change, negative = inhibition, actives largely listed as inhibitors. AID 504834. P. falciparum luciferase reporter growth, 96 h; also: % is scaled to controls: 0 for no effect and ±100 for the full control effect
#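 Luminescence readout: decreased luciferase signal marks inhibited growth of reporter-expressing P. falciparum in infected red cells (2% hematocrit, 0.05% parasitemia final), exposed to compound two generations (96 h, 37 C, 5% CO2).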
# Pf growth 48h = P. falciparum growth inhibition at 48 hours (one generation). P. falciparum luciferase growth in erythrocytes, 48 h. Potency, µM (series often up to 28.7 µM), inactives show at the top dose activity change, negative = inhibition, hits mostly inhibitors. actives 5.9% (n = 310,000). AID 504832; also: % is scaled to controls: 0 for no effect and ±100 for the full control effect
#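 Compounds are pin-transferred into medium, infected erythrocytes (2% hematocrit, 0.1% parasitemia final) are added, and plates sit one parasite generation at 37 C in 5% CO2. Detection reagent is then added and luminescence measured.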
# NS1 inh = blocks influenza NS1 protein function | Potency, µM (highest dose often 46.1 µM), inactives show top-dose activity, positive = more growth | actives 0.4% (n = 270,000) | AID 2326; calls by dose curve; also: actives are rising curves; nearly all actives have a fitted effect of over 50% in size
#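 Compounds were scored for reversing the slow growth caused by influenza A NS1 in S. cerevisiae, measured by optical density at 600 nm. Assay medium contained 2% galactose at pH 6.0; NS1-free yeast of the same strain were the positive control.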
# SARS PLpro yeast = inhibitors of SARS-CoV papain-like protease in yeast. S. cerevisiae expressing SARS-CoV PLpro, growth rescue. Potency, µM (doses to about 32.9 µM), inactives show at the top dose activity, positive = growth rescue, actives largely listed as activators. actives 0.19% (n = 330,000); calls by dose curve; also: 0% is about no effect; nearly all actives have a fitted effect of over 55% in size
# RE007 growth inh = less growth of the S. pombe RE007 Vpr strain | Potency, µM (titrated, usually from 92.2 µM), without a hit: top-dose activity change, negative = less growth, actives largely listed as inhibitors | S. pombe RE007 Vpr strain, BacTiter-Glo ATP luminescence, 24 h | actives 0.21% (n = 360,000); active = well fitted falling curve with a large enough effect; inconclusive = small, poorly fitted or top-dose-only effect; inactive = no such curve, though single readings can be large or run the other way; also: % is scaled to controls: 0 for no effect and ±100 for the full control effect; nearly all actives have a fitted effect of over 50% in size
#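 Fission yeast RE007 carrying one integrated HIV-1 vpr copy, seeded at OD 0.01 in PMG+AL medium with 23 nL pinned compound. Grown 24 h at 30 degrees; viability read by BacTiter-Glo luminescence after 5 min.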
# * marks the source's active call; other numbers are inactive results; ? = inconclusive; . = no result shown; [ ] = dose if it differs, or a comment. Shown are actives, neighbours in structure and some others; about 9.5% of the full set was active somewhere. Unless noted, calls follow the shape of the dose curve; as a rule, active = well fitted inhibition curve with a large enough effect; inconclusive = small, poorly fitted or top-dose-only effect, or another doubt; inactive = no such curve, though single readings can be large or run the other way. Potency is read from the fitted curve at half-maximal effect.
SMILES,Pf growth 96h,Pf growth 48h,NS1 inh,SARS PLpro yeast,RE007 growth inh
Cn1cc(C2CC(c3ccccc3)=NN2C(=O)c2ccccc2)c2ccccc21 (configuration not stated),8.3µM*,8.3µM*,-12%,10%,-4%
CCOC(=O)N1CCC(NC(=O)Cn2c3ccccc3c3cn[nH]c(=O)c32)CC1,-1%,6%,2%,7%,.
COc1cccc(-c2nc(NC3CCCC3)c3ccccc3n2)c1O,9.3µM*,.,3%,-10%,-4%
O=c1cc(N2CCCCC2)c(-c2ccccc2)nn1Cc1ccc(F)cc1,13µM*,?,-38%,3%,8%
Cc1ccsc1C1C=C(c2cccc(Br)c2)Nc2ncnn21 (configuration not stated),12µM*,0%,-41%,-1%,-16%
CCCc1nn(C)c(C(N)=O)c1[N+](=O)[O-],?,7%,.,1%,-4%
Cc1nn(CC(=O)Nc2ccc(C(=O)N3CCCC3)cc2)c(=O)c2ccccc12,9.3µM*,6%,-3%,2%,-4%
CCOC(=O)C1(c2ccccc2)CCN(CCC(=O)Nc2ccc(C(=O)OC)cc2)CC1,9.3µM*,5.2µM*,.,-3%,-5%
O=[N+]([O-])c1ccccc1CN1CC=C(c2ccc(F)cc2)CC1,-26%,9%,-4%,2%,-14%
COc1ccccc1CC(=O)Nc1cc(S(=O)(=O)N2CCOCC2)ccc1N1CCOCC1,?,?,.,-1%,-13%
CCOc1ccc(C(=O)Nc2ccc(S(=O)(=O)N3C[C@@H]4C[C@@H](C3)c3cccc(=O)n3C4)cc2)cc1,2.9µM*,?,.,-2%,5%
Cc1ccc(C)c(NC(=O)c2cc(S(=O)(=O)N3CCOCC3)cn2C)c1,0%,-13%,1%,-7%,21%
COC(=O)c1ccc(N2CCOCC2)c(NC(=O)Nc2cccc(OC)c2)c1,-31%,4%,-180%,7%,-3%
COc1cc2ccccc2cc1C(=O)N/N=C/c1cccs1,.,.,.,.,-15%
CCOC(=O)c1cc(-c2ccccc2)nc2c(O)cccc12,.,.,.,.,14%
Cc1nnc(SCC(=O)N(C)CC(=O)Nc2ccc(F)cc2)n1Cc1ccccc1,-30%,9.3µM*,.,0%,-16%
COc1cc(CN(CCc2c(C)[nH]c3ccc(C)cc23)C(=S)NC(C)(C)C)cc(OC)c1OC,2.6µM*,?,-7%,3%,-11%
COCC(C)NC(=O)CSc1nc2ccccc2n1CCc1ccccc1 (configuration not stated),10µM*,-23%,-17%,-5%,-14%
COc1ccc(NC(=O)N2CCCC2C(=O)Nc2ccccc2)cc1 (configuration not stated),3%,-8%,-7%,4%,4%
O=C(/C=C\c1ccc2c(c1)OCO2)Nc1c2c(nn1-c1ccc(Cl)cc1)CSC2,10µM*,?,12%,-21%,5%
Cc1ccc(Cn2nnnc2CN2CCC(O)(c3ccc(F)cc3)CC2)cc1,36%,13µM*,-16%,-4%,-2%
O=C(CSc1nc2ccccc2n1CC(=O)N1CCCC1)N1CCN(C(=O)c2ccco2)CC1,6.6µM*,-16%,0%,-4%,-19%
CC1CC(C)CN(C(=O)/C(=C\c2ccccc2)c2ccccc2)C1 (configuration not stated),93%,1.9µM*,-35%,-8%,.
N#Cc1ccc(CSc2nc(N)cc(N)n2)cc1,-33%,-15%,?,15%,4%
Cc1cccc(/N=C/c2c(O)n(-c3cc(Cl)ccc3N3CCOCC3)c(=O)c3ccccc23)n1,.,.,11%,.,.
